# From PubChem BioAssay
# RORg inh: inhibitors of mouse ROR gamma transcriptional activity; P51450; Drosophila S2 Gal4-RORgamma UAS-luciferase reporter, 20 h; Potency, µM (titrated, usually from 53.6 µM), for inactives: at the highest dose activity change, negative = inhibition, hits mostly inhibitors; 310,000 compounds, 5.4% hits; AID 2551; note: potency is the fitted concentration of half-maximal effect; nearly all actives have a fitted effect of over 60% in size
# Target sequence (P51450 whole entry, looked up, the tested form may be a part): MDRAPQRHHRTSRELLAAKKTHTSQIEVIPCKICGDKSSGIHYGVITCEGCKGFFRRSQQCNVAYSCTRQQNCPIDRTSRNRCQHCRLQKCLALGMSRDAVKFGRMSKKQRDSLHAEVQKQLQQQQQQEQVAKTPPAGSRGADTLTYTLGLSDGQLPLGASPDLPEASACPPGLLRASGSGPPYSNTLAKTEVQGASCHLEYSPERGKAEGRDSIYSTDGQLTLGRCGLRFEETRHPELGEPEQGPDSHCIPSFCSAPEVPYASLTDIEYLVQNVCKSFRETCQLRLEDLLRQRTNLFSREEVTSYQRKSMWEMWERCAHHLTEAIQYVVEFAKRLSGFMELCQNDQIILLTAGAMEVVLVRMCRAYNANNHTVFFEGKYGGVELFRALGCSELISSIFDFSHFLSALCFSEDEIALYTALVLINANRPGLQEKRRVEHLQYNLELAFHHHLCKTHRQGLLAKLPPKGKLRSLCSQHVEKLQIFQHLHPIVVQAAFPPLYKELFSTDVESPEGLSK
#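 Luciferase reporter read in Schneider cells carrying Gal4-RORγ (mouse) and UAS-Photinus luciferase; cells given compound 1 h before 700 uM copper sulfate induction, then incubated 20 h at ambient temperature.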
# Gal4-VP16 FLuc: Gal4-VP16 reporter inhibition counter-screen; Drosophila S2 Gal4-VP16 UAS-luciferase, luminescence, 20 h; Potency, µM (titrated, usually from 53.6 µM), inactives show at the highest dose activity, negative = inhibition, most hits filed as inhibitors; 310,000 compounds, 3.5% hits;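 note: Gal4-VP16 expression switched on by copper sulfate through the metallothionein promoter; potency is the fitted concentration of half-maximal effect; nearly all actives have a fitted effect of over 50% in size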
# IL1B secr inh: inhibitors of inflammasome signaling (IL-1 beta secretion). 360,000 compounds, 4.7% hits. THP-1 LPS/ATP IL-1B secretion, AlphaLISA, 16 h; hits give low values. AID 743279. activity change, % at 57.5 µM; in the data active = activity change below about -50%; inconclusive = mostly about -30% to -49%
#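 THP-1 cells pretreated 1 hr with compounds (up to 57.5 uM final), then stimulated with LPS (250 ng/mL final) plus ATP (1.25 mM final); secreted IL-1B measured by AlphaLISA after 16 hr, decreased signal indicating inhibition.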
# TDP1 cell noCPT: qHTS for Inhibitors of human tyrosyl-DNA phosphodiesterase 1 (TDP1): qHTS in cells in absence of CPT. DT40 Tdp1-/- hTDP1 cells, no CPT, ATP luminescence, 48 h. 420,000 compounds, 15% hits. Potency, µM (titrated, usually from 46.2 µM), without a hit: top-dose activity change, negative = growth inhibition, hits mostly inhibitors; note: potency is the fitted concentration of half-maximal effect; nearly all actives have a fitted effect of over 55% in size
#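 Stably hTDP1-transfected Tdp1-null chicken DT40 cells were treated with library compounds minus camptothecin and grown for at least 48 hr at 37 °C, after which cellular ATP was quantified by luminescence.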
# TDP1 cell CPT: DT40-hTDP1 cell growth loss with CPT; 420,000 compounds, 12% hits; Potency, µM (series often up to 46.2 µM), for inactives: top-dose activity change, negative = growth inhibition, actives largely listed as inhibitors; chicken DT40 Tdp1-/-;hTDP1 cells + 20 nM CPT, ATP luminescence, 48 h; note: potency is the fitted concentration of half-maximal effect; nearly all actives have a fitted effect of over 55% in size
#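 Cell growth measured by CellTiter-Glo luminescence after a minimum 48 h, 37 C compound exposure with 20 nM CPT in Tdp1-knockout DT40 cells stably expressing hTDP1, seeded 400/well; qHTS titration format.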
# LDHA block: LDHA (human) enzyme inhibition; AID 1347041; purified LDHA, NADH/diaphorase-resazurin fluorescence; hits give low values; 480,000 compounds, 0.15% hits; activity change, % (values are at about 110 or 230 µM); in the data active = activity change below about -30%; inconclusive = mostly about -25% to -30%;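 note: plate controls were DMSO wells for no effect and wells without enzyme for full effect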
#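 Enzyme activity of human lactate dehydrogenase 5 (2 nM; 0.06 mM NADH, 0.2 mM pyruvate, 5 min, RT) is measured via a resazurin/diaphorase fluorescence readout of residual NADH.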
# * marks the source's active call; other numbers are inactive results; ? = inconclusive; · = no result shown; [ ] = another dose, or the depositor's remark. Rows were chosen to be rich in hits. Some 18% of all compounds tested hit in one or more screens of this group. Unless noted, calls come from the whole dose curve; as a rule, active = well fitted curve in the direction sought with a large enough effect; inconclusive = small, poorly fitted or top-dose-only effect, or another doubt; inactive = no such curve, though single readings can be large; an effect the other way counts as inactive or inconclusive. Unless noted, % is set by controls: 0 for no effect and ±100 for the full control effect.
SMILES,RORg inh,Gal4-VP16 FLuc,IL1B secr inh,TDP1 cell noCPT,TDP1 cell CPT,LDHA block
O=S(=O)(Nc1ccc(-c2ccc(N3CCCCC3)nn2)cc1)c1ccc(OC(F)(F)F)cc1,·,·,·,16.4µM*,?,4.5
O=C(Nc1ccccc1)N1CCc2scc[n+]2-c2ccccc21,-2.9%,-5.2%,?,11.6µM*,5.8µM*,-3.1
O=C(/C=C/c1ccco1)NC(=S)NNC(=O)c1ccco1,?,1.0%,72.6,20.6µM*,16.4µM*,1.8
O=C(CSc1cn(CC(=O)N2CCOCC2)c2ccccc12)Nc1ccc(Br)cc1,·,·,·,·,·,11.6
Cc1[nH]c2ccccc2c1/C=C(\C#N)C(=O)NC(C)C,·,·,·,·,·,-3.3
COc1ccc(NC(=O)C2CCN(c3cc(-c4ccccc4)nc4ncnn34)CC2)cc1OC,29.7%,-12.9%,-58.4*,23.1µM*,18.4µM*,1.8
CC1CCc2c(sc3nc(CN4CCOCC4)nc(Sc4ccccc4)c23)C1 (stereo unspecified),-44.9%,0.2%,-20.1,20.6µM*,?,3.0
O=C(/C=C/c1ccc([N+](=O)[O-])cc1)NCc1ccccn1,27.4%,-1.2%,15.4,-5.7%,?,3.3
CC(C)(C)c1cc(NC(=O)CCl)n(-c2ccccc2)n1,?,?,-93.2*,20.6µM*,?,0.6
CCOCCn1c(=O)c2c(nc3n2CC(C)CN3CCc2ccccc2)n(C)c1=O (stereo unspecified),-8.7%,-14.7%,-4.8,?,25.9µM*,-1.5
c1ccc(-c2nc(-c3cccnc3)n[nH]2)cc1,36.4%,1.6%,·,·,·,12.6
CCCOP(=O)(c1ccccc1)c1ccccc1,2.4%,1.8%,14.4,?,20.6µM*,-5.3
COc1ccc(CCN2C(=S)NC3CC2(C)Oc2ccc([N+](=O)[O-])cc23)cc1OC (stereo unspecified),15.8µM*,?,-20.7,14.6µM*,10.3µM*,-6.6
Cc1ccc(S(=O)(=O)NC2c3cccc4cccc(c34)C2Sc2n[nH]c(N)n2)cc1 (stereo unspecified),34.8%,1.0%,-0.5,16.4µM*,20.6µM*,0.8
CC1=CC2=NC(=O)/C(=C/c3cccs3)C(=N)N2O1,6.5%,1.9%,·,-22.8%,7.5%,-7.6
CN(C)C(CNC(=O)CSc1nc2sc3c(c2c(=O)n1C)CCCC3)c1ccccc1 (stereo unspecified),·,·,-1.4,20.6µM*,23.1µM*,0.8
CC(C(=O)Nc1ccc(S(=O)(=O)N2CCOCC2)cc1)N1CCN(c2ccccn2)CC1 (stereo unspecified),-11.2%,-11.2%,41.8,1.6%,13.7%,-4.0
COC(=O)c1cccn2cc(CN3CCN(S(=O)(=O)c4cccc(C(F)(F)F)c4)CC3)nc12,·,·,·,·,·,-7.3
Cn1c(SCc2nnc(-c3ccccc3Br)o2)nc2sc3c(c2c1=O)CCC3,9.4%,-2.3%,-29.1,18.4µM*,?,0.8
CCCNC(=O)C(C)NC(=O)c1cc(C)nc2ccccc12 (stereo unspecified),·,·,·,·,·,17.6
Cc1sc2nc(CN3CCCC3)nc(N3CCN(S(=O)(=O)c4cccs4)CC3)c2c1C,0.3%,-6.8%,?,18.4µM*,?,0.1
N#C/C(=C\c1cccc(O)c1)C(=O)N1CCCCC1,5.6%[1.91 µM],-27.1%,-73.4*,?,15.1%,-2.5
Cc1ccc(C(=O)CSC2=C(C#N)C(c3ccco3)C3=C(CCCC3=O)N2)cc1 (stereo unspecified),31.6%,-3.1%,0.0,3.26µM*,3.26µM*,17.2
COc1ccc(OC)c(/C=N/NC(=O)CCN2CCN(C(c3ccccc3)c3ccccc3)CC2)c1,10µM*,?,-3.8,16.4µM*,?,-1.8
COc1cc2ccccc2cc1C(=O)N1CCc2ccccc21,·,·,0.6,14.6µM*,16.4µM*,0.3
SMILES,RORg inh,Gal4-VP16 FLuc,IL1B secr inh,TDP1 cell noCPT,TDP1 cell CPT,LDHA block
O=c1c2c(nc3c(-c4ccc(Cl)cc4)c[nH]n13)CCC2,5.01µM*,?,52.8,4.61µM*,2.31µM*,3.9
COCCNc1nnc(SCC(=O)Nc2nnc(-c3ccccc3)o2)s1,·,·,10.2,11.5%,-1.8%,0.6
Cc1ccc(-c2cnc(SCC(=O)Nc3ccccc3C)o2)cc1C,·,·,·,·,·,-11.6
COc1ccc(-c2oc3c(c2C#CC2(O)CCCCC2)C(OC(C)=O)CCC3)cc1 (stereo unspecified),·,·,0.0,?,?,1.3
CC1CCC(NC(=O)C2CCN(c3c4c(nc5ncnn35)CCC4)CC2)CC1 (stereo unspecified),?,-1.6%,39.7,16.4µM*,?,-9.0
CC(=O)c1ccc(N2CCN(C(=O)c3cc(-c4ccc5c(c4)OCO5)nc4ccccc34)CC2)cc1,33.4%,-3.4%,-2.0,23.1µM*,?,-9.8
CCOC(=O)CNC(=O)C1CCCN(c2ncccn2)C1 (stereo unspecified),-1.3%,-3.8%,-6.6,-7.3%,29.1µM*,-7.7
COc1ccc(-c2c(-c3ccccc3OC)sc3ccccc23)cc1OC,3.4%,3.0%,-3.4,4.3%,?,-0.1
Cc1cccc2c(C(=O)N3CCN(Cc4ccccc4)CC3)cc(-c3cccnc3)nc12,·,·,·,·,·,3.7
N#CCCN(Cc1ccccc1)C(C(=O)NC1CCCCC1)c1cc2ccccc2o1 (stereo unspecified),·,·,33.2,18.4µM*,20.6µM*,-2.9
COC(=O)c1cccc(NC(=O)NC(=O)c2ccccc2Cl)c1,?,-12.6%,-14.2,-12.9%,-4.7%,-3.1
O=C(CSc1nnc(-c2ccco2)n1CC1CCCO1)c1ccc(F)cc1 (stereo unspecified),15.9%,19.9%,-18.3,20.6µM*,18.4µM*,-5.0
CCOc1ccc(CNC(=O)C2CCCN(c3nc4c(C)cc(C)cc4s3)C2)cc1 (stereo unspecified),·,·,·,?,18.4µM*,1.8
COC(=O)[C@@]12C[C@@H](CC(=O)NCCCCc3ccccc3)C(=O)N(Cc3ccc4c(c3)OCO4)C1=CCC(C)(C)C2,·,·,-76.0*,13µM*,?,1.9
COc1ccc(OC)c(Nc2cc3ccccc3c(=O)[nH]2)c1,·,·,62.6,1.84µM*,1.3µM*,15.2
Cc1cc(C)c2[nH]c(=O)c(CN(Cc3cccs3)C(=S)NCC3CCCO3)cc2c1 (stereo unspecified),?,1.8%,-11.0,20.6µM*,?,0.1
O=C(CSc1nnc2c(=O)n(-c3ccc(F)cc3)ccn12)N1CCN(c2ccc(F)cc2)CC1,·,·,·,·,·,2.5
CCCN1C(=O)S/C(=C\c2ccc(N3CCOCC3)cc2C)C1=O,-21.5%,-9.3%,·,·,·,·
COc1ccccc1CNC(=O)Cn1c(=O)nc(-c2ccccc2F)c2cc(Cl)ccc21,·,·,·,6.51µM*,?,-0.6
CN(C)c1ccc(-c2ccnc3c2CC(C)(C(=O)Nc2ccc(Cl)cc2)O3)cc1 (stereo unspecified),·,·,-22.9,?,?,-1.6
CCN(CC)C(=O)C(=O)c1cn(C)c2ccccc12,·,·,·,·,·,-0.8
CC(=O)Nc1nc(NC(=O)/C=C/c2ccccc2)n(-c2ccccc2)n1,0.282µM*,0.891µM*,37.1,8.2µM*,11.6µM*,1.9
